Screens deposited in PubChem BioAssay by National Center for Advancing Translational Sciences (NCATS).
Shown are actives, neighbours in structure and some others; about 3.1% of the full set was active somewhere.
IL-2 act: qHTS of IL-2 Activators. IL-2 activation reporter assay, cell-based qHTS; stimulated with anti-CD3/CD4/CD28 beads; in transgenic mouse T cells. activation, % (series mostly up to about 46 µM). 360,000 tested, 0.065% active; in the data active = activation above about 50%; inconclusive = mostly about 30% to 49%
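EGFP and DsRed fluorescence is measured by plate cytometry in unstimulated transgenic mouse T cells exposed to compound for 60 minutes, then stimulated 18 hours at 37 degrees C with anti-CD3/anti-CD4 beads plus anti-CD28.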
Nrf2 ARE act: qHTS of Nrf2 Activators; AID 624171, 2012; 410,000 tested, 0.31% active; AREc32 ARE-luciferase reporter (MCF7-derived line), luminescence, 24 h; Potency, µM (titrated, usually from 46.1 µM), most hits filed as activators; also: nearly all actives have a fitted effect of over 65% in size
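Steps: seed AREc32_Fluc cells (1000/well, 5% FBS OPTI-MEM); incubate overnight at 37 deg C; add 23 nL compound; incubate 24 hr; add Steady-Glo; hold 30 min RT; read luminescence.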
BRCA1 expr up: qHTS Assay to Identify Small Molecule Activators of BRCA1 Expression. Potency, µM (doses to about 46.1 µM), most hits filed as activators. 380,000 tested, 1.1% active. MCF7-BRCA1-FFLuc reporter, luminescence, 48 h; response scale: scaled: vehicle 0%, 10 µM genistein 100%; also: nearly all actives have a fitted effect of over 80% in size
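MCF7 cells carrying a BRCA1-firefly luciferase reporter (2000 cells/well, phenol-red free MEM) were attached for 2 h at 37 °C, then given compounds for 48 h. Luminescence was read 15 min after luciferase reagent; activity normalized to genistein (10 microM) and DMSO.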
ELG1 repair inh: qHTS screen for small molecules that inhibit ELG1-dependent DNA repair in human embryonic kidney (HEK293T) cells expressing luciferase-tagged ELG1 | HEK293T ELG1-luciferase reporter, luminescence, 16 h; DNA damage induced by 5-fluorouridine | Potency, µM (titrated, usually from 46.1 µM), usual class: inhibitors | 330,000 tested, 2.3% active | AID 504467, 2011; also: nearly all actives have a fitted effect of over 55% in size
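Overnight (16 hr) co-exposure of 2,000 cells/well to 5-fluorouridine and compound at 37 °C preceded detection. Luciferase was quantified via ONE-Glo luminescence; loss of signal denotes inhibition.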
Large screens that a line does not name were inactive. Unless noted, calls follow the shape of the dose curve; as a rule, active = well fitted curve in the direction sought with a large enough effect; inconclusive = small, poorly fitted or top-dose-only effect, or another doubt; inactive = no such curve, though single readings can be large; an effect the other way counts as inactive or inconclusive.

O=C(NCCCN1CCN(Cc2ccccc2)CC1)C1CCN(c2nnc(-n3cccc3)s2)CC1	ELG1 repair inh 7.1µM
COC(=O)[C@@H](Cc1c[nH]c2ccccc12)NC(=O)c1ccc2c(c1)OCO2	BRCA1 expr up 3.5µM
Cn1cc(C=O)c2cc(F)ccc21	none
CCS(=O)(=O)Nc1ccc(C2=NN(C(=O)c3ccccc3)C(c3cccs3)C2)cc1 (stereo unspecified)	ELG1 repair inh 16µM
O=C(Nc1ncc(Cc2cccc(C(F)(F)F)c2)s1)c1ccc(-c2cccc([N+](=O)[O-])c2)o1	ELG1 repair inh 12µM
CN(CCc1cnn(C)c1)C(=O)CCc1nnc(CCCc2ccccc2)o1	ELG1 repair inh inconclusive
COc1ccc(C(=O)NNC(=O)C(=O)/C=C(\O)c2ccc(C)cc2)cc1	none
CN(c1ccccc1)S(=O)(=O)c1cccc(C(=O)Nc2ccc3c(c2)CCC3)c1	ELG1 repair inh 15µM
CC[n+]1ccccc1/C=C1\Sc2ccc(C)cc2N1C	ELG1 repair inh 2.1µM
Cn1c(NCc2ccco2)nc2c1c(=O)n(Cc1ccc(Cl)cc1)c(=O)n2C	ELG1 repair inh inconclusive
CC(C)NC(=O)C1(C)CN(S(C)(=O)=O)CC(=O)N1Cc1ccco1 (stereo unspecified)	none (no result: Nrf2 ARE act, BRCA1 expr up, ELG1 repair inh)
CCn1c(=O)c(C)nn2c3ccccc3nc12	none
COc1ccc(OC)c(NC(=O)Nc2nc(C(N)CCc3ccccc3)cs2)c1 (stereo unspecified)	none (no result: ELG1 repair inh)
O=C(NCCc1c[nH]c2ccccc12)C(=O)Nc1ccccc1	BRCA1 expr up 11µM, ELG1 repair inh inconclusive
COc1ccc(-n2ccn(Cc3ccccc3C)c(=O)c2=O)cc1	none (no result: IL-2 act, BRCA1 expr up, ELG1 repair inh)
Cc1cc(N/C=C/C(=O)c2ccccc2)ccc1Br	Nrf2 ARE act 5.6µM, BRCA1 expr up inconclusive, ELG1 repair inh inconclusive
CC(=O)Nc1ccc(OCC(=O)Nc2ccc(Cl)c(S(=O)(=O)N3CCOCC3)c2)cc1	ELG1 repair inh 5.8µM (no result: IL-2 act, Nrf2 ARE act, BRCA1 expr up)
O=c1c2ccccc2ncn1CCCOc1ccccc1[N+](=O)[O-]	BRCA1 expr up inconclusive, ELG1 repair inh inconclusive
COC(=O)[C@]12CCCCC=C1N(Cc1ccccc1)C(=O)[C@H](CC(=O)NCc1ccccc1)C2	none (no result: ELG1 repair inh)
CCCSCCCNC(=O)C1CCN(C(=O)c2cnn(-c3ccccc3)c2-n2cccc2)CC1	none (no result: IL-2 act, ELG1 repair inh)
COC(=O)c1sccc1NC(=O)c1cccc(OC)c1	Nrf2 ARE act 6.3µM
Clc1ccc(/C=C/c2ccncc2)cc1Cl	none (no result: IL-2 act, Nrf2 ARE act, ELG1 repair inh)
Cc1ccc(/C=N/Nc2ccccn2)s1	Nrf2 ARE act inconclusive, BRCA1 expr up 11.2µM, ELG1 repair inh inconclusive
CC(C)CCNC(=O)c1ccc2c(c1)ncn2C1CCCC1	BRCA1 expr up 7.1µM, ELG1 repair inh inconclusive
COC(=O)c1cnc(SCc2ccc(Cl)cc2)n1C	BRCA1 expr up 11µM, ELG1 repair inh inconclusive
Cn1c(=O)c2c(nc(NCc3ccc4c(c3)OCO4)n2Cc2ccc(F)cc2)n(C)c1=O	ELG1 repair inh inconclusive
CCCC(=O)Nc1ccc(C(=O)COC(=O)C2CC2C)cc1 (stereo unspecified)	BRCA1 expr up 11µM, ELG1 repair inh inconclusive
O=C(/C=C(\O)c1ccccc1)C(=O)NNC(=O)c1ccccc1	BRCA1 expr up 13µM
CCN(Cc1ccccc1)Cc1c(O)ccc2oc(C)c(C(=O)Nc3ccccc3C)c12	none (no result: IL-2 act, BRCA1 expr up, ELG1 repair inh)
COc1cc2c(cc1N)-c1ccc(N)cc1C2=O	BRCA1 expr up 10µM (no result: ELG1 repair inh)
COc1ccc(N(C)S(=O)(=O)c2cccc(C(=O)Nc3cccc(C(=O)NC4CC4)c3)c2)cc1	ELG1 repair inh 21µM
Cc1nn(-c2ccccc2)c2sc(C(=O)Nc3cccc(Br)c3)cc12	none (no result: IL-2 act, BRCA1 expr up, ELG1 repair inh)
COc1ccc(NC(=O)CSc2nnc(-c3ccccc3Cl)n2Cc2ccco2)c(OC)c1	ELG1 repair inh inconclusive
O=C(c1cc(-c2ccncc2)nc2ccc(Cl)cc12)N1CCN(Cc2ccc3c(c2)OCO3)CC1	ELG1 repair inh 14.6µM
Cc1noc(/C=C/c2ccccc2F)c1S(=O)(=O)N1CCC(C(=O)Nc2ccc(C#N)cc2)CC1	none (no result: IL-2 act, BRCA1 expr up, ELG1 repair inh)
CCN=c1scc(-c2ccc3c(c2)NC(=O)CO3)n1N=C1CCCC1	ELG1 repair inh inconclusive
Cn1c(=NC(=O)CCS(=O)(=O)c2ccccc2)sc2cc(F)ccc21	ELG1 repair inh inconclusive
C[N+](C)(C)CCC(=O)N1C/C(=C/c2ccccc2)C(=O)/C(=C\c2ccccc2)C1	Nrf2 ARE act inconclusive (no result: ELG1 repair inh)
COc1ccc(Cl)cc1NC(=O)C(C)n1nnc2sc3c(c2c1=O)CCCC3 (stereo unspecified)	none (no result: IL-2 act, BRCA1 expr up, ELG1 repair inh)
COc1cccc(CNC(=O)CN2C(=O)N(c3cc(C)ccc3C)S(=O)(=O)c3ccccc32)c1OC	none (no result: IL-2 act, ELG1 repair inh)
Cc1ccc(C)c(Cn2nnc(C(=O)NCc3ccccc3)c2N)c1	none (no result: IL-2 act, BRCA1 expr up, ELG1 repair inh)
CCc1ccc2nc(N(Cc3cccnc3)C(=O)Cc3ccccc3)sc2c1	none (no result: IL-2 act, BRCA1 expr up, ELG1 repair inh)
O=C(c1ccc(Cl)c(S(=O)(=O)N2CCCC2)c1)N1CCN(c2ccc(F)cc2)CC1	ELG1 repair inh 21µM
O=C(c1ccc2c3n(nc2c1)-c1ccccc1CO3)N1CCOCC1	BRCA1 expr up inconclusive, ELG1 repair inh inconclusive
CN(c1ccccc1)c1nc(N)c([N+](=O)[O-])c(N2CCCC2)n1	BRCA1 expr up 11µM, ELG1 repair inh inconclusive
COc1ccc(-c2sc(N)nc2-c2ccccc2)cc1	none (no result: IL-2 act, Nrf2 ARE act, ELG1 repair inh)
COc1ccc(COc2cc(-c3cccc(OC)c3)nc3ccc(NC(=O)c4cccnc4)cc23)cc1	ELG1 repair inh 2.9µM
O=C(NNc1c(F)c(F)cc(F)c1F)c1ccco1	none
CCCCc1nc2cc(C(=O)N3CCC(O)CC3)ccc2o1	BRCA1 expr up 3.5µM, ELG1 repair inh inconclusive
CC(=O)c1ccc(N2CCN(C(=O)Nc3ccc(Cl)cc3)CC2)cc1	ELG1 repair inh 16µM
CC1CCN(S(=O)(=O)c2ccc3c(c2)C(=NO)c2cc(S(=O)(=O)N4CCC(C)CC4)ccc2-3)CC1	ELG1 repair inh 5.2µM
N#CC1=C(N)NC(SCc2ccc(Br)cc2)=C(C#N)C12CCCCC2	ELG1 repair inh inconclusive
Cn1nc(-c2ccc(OCC(=O)Nc3cccc(C(F)(F)F)c3)cc2)c2ccccc2c1=O	none (no result: IL-2 act, ELG1 repair inh)
CC(=O)c1ccc(NC(=O)N2CCN(c3cccc(Cl)c3)CC2)cc1	ELG1 repair inh inconclusive
Cc1ccc(S(=O)(=O)N2CCOCC2)cc1NC(=O)CNCc1ccc(Cl)cc1Cl	ELG1 repair inh 23µM
COc1ccccc1OCC(=O)Nc1cc(S(=O)(=O)N2CCOCC2)ccc1N1CCCCC1	ELG1 repair inh 26µM
CCOC(=O)C1=C(C)N(c2ccc(OC)cc2)C(=O)/C1=C\c1ccc(O)c(OCC)c1	none
Cc1ccnc(NC(=O)Nc2cccc(F)c2)n1	BRCA1 expr up 1µM, ELG1 repair inh inconclusive
COc1cc(CCC(C)=O)ccc1OC(=O)c1c(F)cccc1Cl	BRCA1 expr up 8.9µM, ELG1 repair inh inconclusive
